# Where a chain is given by its changes, count along the chain named.
# Experiments:
# Test in all cases: yeast three-hybrid, YBZ-1, SC-Leu-His + 0.5 mM 3-AT, 4 days
# Details in all cases: tags: N-Gal4 AD-HA kept; label: inside an RPR1-promoter hybrid RNA with tandem MS2 sites; ssRNA
# PUM1 PUF domain R7-LFR = PUM1 PUF domain R7-LFR (Homo sapiens, UniProt Q14671 828-1176, S1079L;N1080F;E1083R)
# How it was run: (§1)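 The interaction score is the log change in how often each variant appears, from input to selection. Frequencies came from PCR-amplified, Illumina-sequenced repeat regions of Pumilio-1 PUF domain libraries grown in strain YBZ-1 (LexA–MS2 coat fusion, HIS3 reporter) alongside matching RNA elements. Input plates were SC-Leu and selection plates were SC-Leu-His + 0.5 mM 3-AT, each for four days, and the log2 calculation used a pseudocount of 1 where a variant was absent.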
# PUM1 PUF domain R7-RPC = PUM1 PUF domain R7-RPC (Homo sapiens, UniProt Q14671 828-1176, S1079R;N1080P;E1083C)
# How it was run: as §1
# PUM1 PUF domain R7-RGH = PUM1 PUF domain R7-RGH (Homo sapiens, UniProt Q14671 828-1176, S1079R;N1080G;E1083H)
# How it was run: as §1
# PUM1 PUF domain R5-FQR = PUM1 PUF domain R5-FQR (Homo sapiens, UniProt Q14671 828-1176, C1007F;R1008Q;Q1011R)
# How it was run: as §1
# PUM1 PUF domain R5-QNS = PUM1 PUF domain R5-QNS (Homo sapiens, UniProt Q14671 828-1176, C1007Q;R1008N;Q1011S)
# How it was run: as §1
# PUM1 PUF domain R3-LWQ = PUM1 PUF domain R3-LWQ (Homo sapiens, UniProt Q14671 828-1176, C935L;R936W)
# How it was run: as §1
# PUM1 PUF domain R3-SSK = PUM1 PUF domain R3-SSK (Homo sapiens, UniProt Q14671 828-1176, C935S;R936S;Q939K)
# How it was run: as §1
# PUM1 PUF domain R3-TRL = PUM1 PUF domain R3-TRL (Homo sapiens, UniProt Q14671 828-1176, C935T;Q939L)
# How it was run: as §1
# PUM1 PUF domain R2-GWY = PUM1 PUF domain R2-GWY (Homo sapiens, UniProt Q14671 828-1176, N899G;Y900W;Q903Y)
# How it was run: as §1
# PUM1 PUF domain R5-KHA = PUM1 PUF domain R5-KHA (Homo sapiens, UniProt Q14671 828-1176, C1007K;R1008H;Q1011A)
# How it was run: as §1
# PUM1 PUF domain R8-TFN = PUM1 PUF domain R8-TFN (Homo sapiens, UniProt Q14671 828-1176, N1122T;Y1123F;Q1126N)
# How it was run: as §1
# PUM1 PUF domain R8-QWG = PUM1 PUF domain R8-QWG (Homo sapiens, UniProt Q14671 828-1176, N1122Q;Y1123W;Q1126G)
# How it was run: as §1
# PUM1 PUF domain R8-RRG = PUM1 PUF domain R8-RRG (Homo sapiens, UniProt Q14671 828-1176, N1122R;Y1123R;Q1126G)
# How it was run: as §1
# PUM1 PUF domain R8-NWK = PUM1 PUF domain R8-NWK (Homo sapiens, UniProt Q14671 828-1176, Y1123W;Q1126K)
# How it was run: as §1
# PUM1 PUF domain R6-NRG = target: T1, PUM1 PUF domain R6-NRG (Homo sapiens, UniProt Q14671 828-1176, Y1044R;Q1047G)
# T1 sequence: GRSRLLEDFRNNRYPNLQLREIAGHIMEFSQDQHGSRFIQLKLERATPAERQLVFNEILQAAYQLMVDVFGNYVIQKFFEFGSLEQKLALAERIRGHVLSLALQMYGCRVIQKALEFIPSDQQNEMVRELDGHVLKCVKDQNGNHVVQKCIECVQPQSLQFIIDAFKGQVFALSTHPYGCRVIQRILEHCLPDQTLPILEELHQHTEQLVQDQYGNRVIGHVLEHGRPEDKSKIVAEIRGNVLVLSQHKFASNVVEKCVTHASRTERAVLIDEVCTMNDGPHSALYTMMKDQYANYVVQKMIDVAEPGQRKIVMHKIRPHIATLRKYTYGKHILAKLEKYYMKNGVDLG
# How it was run: as §1
# PUM1 PUF domain R4-DWL = PUM1 PUF domain R4-DWL (Homo sapiens, UniProt Q14671 828-1176, N971D;H972W;Q975L)
# How it was run: as §1
# PUM1 PUF domain R4-MLC = PUM1 PUF domain R4-MLC (Homo sapiens, UniProt Q14671 828-1176, N971M;H972L;Q975C)
# How it was run: as §1
# PUM1 PUF domain R6-HYR = target: T2, PUM1 PUF domain R6-HYR (Homo sapiens, UniProt Q14671 828-1176, N1043H;Q1047R)
# T2 sequence: T1 sequence with N216H, R217Y, G220R
# How it was run: as §1
# PUM1 PUF domain R6-FWR = target: T3, PUM1 PUF domain R6-FWR (Homo sapiens, UniProt Q14671 828-1176, N1043F;Y1044W;Q1047R)
# T3 sequence: T1 sequence with N216F, R217W, G220R
# How it was run: as §1
# PUM1 PUF domain R1-RVI = PUM1 PUF domain R1-RVI (Homo sapiens, UniProt Q14671 828-1176, S863R;R864V;Q867I)
# How it was run: as §1
sequence,measurement,setting,value
GGCUAGAACUAGUGGAUCCCCCGGCGCCCGGCGGCUCGAGCCCGGGUAAGUUUAAAUAGUCUGCAUGCCGCCGGGCGCCAUGCCUGCAGGUCGACUCUAGAAAACAUG,binding signal,PUM1 PUF domain R7-LFR,5.84 log2 enrichment (interaction score)
same,binding signal,PUM1 PUF domain R7-RPC,3.97 log2 enrichment (interaction score)
same,binding signal,PUM1 PUF domain R7-RGH,3.07 log2 enrichment (interaction score)
GGCUAGAACUAGUGGAUCCCCCGGCGCCCGGCGGCUCGAGCCCGGGUAAGUGUUAAUAGUCUGCAUGCCGCCGGGCGCCAUGCCUGCAGGUCGACUCUAGAAAACAUG,binding signal,PUM1 PUF domain R5-FQR,3.58 log2 enrichment (interaction score)
same,binding signal,PUM1 PUF domain R5-QNS,3.13 log2 enrichment (interaction score)
GGCUAGAACUAGUGGAUCCCCCGGCGCCCGGCGGCUCGAGCCCGGGUAAGUGUAAUUAGUCUGCAUGCCGCCGGGCGCCAUGCCUGCAGGUCGACUCUAGAAAACAUG,binding signal,PUM1 PUF domain R3-LWQ,4.13 log2 enrichment (interaction score)
same,binding signal,PUM1 PUF domain R3-SSK,2.9 log2 enrichment (interaction score)
same,binding signal,PUM1 PUF domain R3-TRL,0.95 log2 enrichment (interaction score)
GGCUAGAACUAGUGGAUCCCCCGGCGCCCGGCGGCUCGAGCCCGGGUAAGUCUAAAUAGUCUGCAUGCCGCCGGGCGCCAUGCCUGCAGGUCGACUCUAGAAAACAUG,binding signal,PUM1 PUF domain R7-LFR,4.97 log2 enrichment (interaction score)
same,binding signal,PUM1 PUF domain R7-RPC,0.8 log2 enrichment (interaction score)
same,binding signal,PUM1 PUF domain R7-RGH,1.99 log2 enrichment (interaction score)
GGCUAGAACUAGUGGAUCCCCCGGCGCCCGGCGGCUCGAGCCCGGGUAAGUGUAAAAAGUCUGCAUGCCGCCGGGCGCCAUGCCUGCAGGUCGACUCUAGAAAACAUG,binding signal,PUM1 PUF domain R2-GWY,3.42 log2 enrichment (interaction score)
GGCUAGAACUAGUGGAUCCCCCGGCGCCCGGCGGCUCGAGCCCGGGUAAGUGUCAAUAGUCUGCAUGCCGCCGGGCGCCAUGCCUGCAGGUCGACUCUAGAAAACAUG,binding signal,PUM1 PUF domain R5-FQR,2.5 log2 enrichment (interaction score)
same,binding signal,PUM1 PUF domain R5-KHA,6.11 log2 enrichment (interaction score)
GGCUAGAACUAGUGGAUCCCCCGGCGCCCGGCGGCUCGAGCCCGGGUAAGUGUAAGUAGUCUGCAUGCCGCCGGGCGCCAUGCCUGCAGGUCGACUCUAGAAAACAUG,binding signal,PUM1 PUF domain R3-LWQ,5.4 log2 enrichment (interaction score)
same,binding signal,PUM1 PUF domain R3-SSK,2.38 log2 enrichment (interaction score)
GGCUAGAACUAGUGGAUCCCCCGGCGCCCGGCGGCUCGAGCCCGGGUAAGCGUAAAUAGUCUGCAUGCCGCCGGGCGCCAUGCCUGCAGGUCGACUCUAGAAAACAUG,binding signal,PUM1 PUF domain R8-TFN,2.95 log2 enrichment (interaction score)
same,binding signal,PUM1 PUF domain R8-QWG,2.14 log2 enrichment (interaction score)
same,binding signal,PUM1 PUF domain R8-RRG,2.76 log2 enrichment (interaction score)
same,binding signal,PUM1 PUF domain R8-NWK,4.45 log2 enrichment (interaction score)
GGCUAGAACUAGUGGAUCCCCCGGCGCCCGGCGGCUCGAGCCCGGGUAAGUGUAAAUAGUCUGCAUGCCGCCGGGCGCCAUGCCUGCAGGUCGACUCUAGAAAACAUG,binding signal,PUM1 PUF domain R6-NRG,3.99 log2 enrichment (interaction score)
same,binding signal,PUM1 PUF domain R4-DWL,6.99 log2 enrichment (interaction score)
same,binding signal,PUM1 PUF domain R2-GWY,1.07 log2 enrichment (interaction score)
same,binding signal,PUM1 PUF domain R4-MLC,2.59 log2 enrichment (interaction score)
same,binding signal,PUM1 PUF domain R8-QWG,2.95 log2 enrichment (interaction score)
same,binding signal,PUM1 PUF domain R5-KHA,3.94 log2 enrichment (interaction score)
same,binding signal,PUM1 PUF domain R6-HYR,5.76 log2 enrichment (interaction score)
same,binding signal,PUM1 PUF domain R6-FWR,5.25 log2 enrichment (interaction score)
same,binding signal,PUM1 PUF domain R8-RRG,1.3 log2 enrichment (interaction score)
same,binding signal,PUM1 PUF domain R3-TRL,2.97 log2 enrichment (interaction score)
GGCUAGAACUAGUGGAUCCCCCGGCGCCCGGCGGCUCGAGCCCGGGUAAGUGUACAUAGUCUGCAUGCCGCCGGGCGCCAUGCCUGCAGGUCGACUCUAGAAAACAUG,binding signal,PUM1 PUF domain R4-DWL,4.62 log2 enrichment (interaction score)
GGCUAGAACUAGUGGAUCCCCCGGCGCCCGGCGGCUCGAGCCCGGGUAAGUGAAAAUAGUCUGCAUGCCGCCGGGCGCCAUGCCUGCAGGUCGACUCUAGAAAACAUG,binding signal,PUM1 PUF domain R6-FWR,4.17 log2 enrichment (interaction score)
GGCUAGAACUAGUGGAUCCCCCGGCGCCCGGCGGCUCGAGCCCGGGUAAGUGUAAAUCGUCUGCAUGCCGCCGGGCGCCAUGCCUGCAGGUCGACUCUAGAAAACAUG,binding signal,PUM1 PUF domain R1-RVI,2.84 log2 enrichment (interaction score)
GGCUAGAACUAGUGGAUCCCCCGGCGCCCGGCGGCUCGAGCCCGGGUAAGUGUAAAUUGUCUGCAUGCCGCCGGGCGCCAUGCCUGCAGGUCGACUCUAGAAAACAUG,binding signal,PUM1 PUF domain R1-RVI,2.56 log2 enrichment (interaction score)
GGCUAGAACUAGUGGAUCCCCCGGCGCCCGGCGGCUCGAGCCCGGGUAAGUGUAUAUAGUCUGCAUGCCGCCGGGCGCCAUGCCUGCAGGUCGACUCUAGAAAACAUG,binding signal,PUM1 PUF domain R4-DWL,5.76 log2 enrichment (interaction score)

# Source: publication PMC8384837, “Expanding the binding specificity for RNA recognition by a PUF domain”
